This is part of a sample that, as a whole, favours compounds with a hit. Of some 83,000 tested, about 20% had one in any assay.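 Growth was measured after 48 h exposure to one concentration of compound in 96-well plates. Values under 10 count as active.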 A number with no mark means an inactive call. Active and inactive are the calls of the source.

This is an account of results in PubChem BioAssay (NCI).

This assay concerns HCT-15 colon. The experiment in a line: NCI-60 one-dose screen, 48 h (100 = growth as untreated, 0 = no growth, -100 = all killed). Conditions: 10 µM unless noted. Here is the method:
Growth inhibition of the HCT-15 human tumor cell line is measured as a screen for anti-cancer activity. Cells are grown in 96 well plates and exposed to the test compound for 48 hours. Compounds are tested at a single concentration, which is 10^-5 M for most compounds. The reported endpoint is percent growth (GI% or GIPRCNT), where numbers from 0 - 100% represent growth inhibition, and numbers from -100% - 0 represent cell death. For example, a value of 40 represents 60% growth inhibition. A value of 0 means no net growth occurred over the course of the experiment. A value of -40 indicates 40% of cells at the beginning of the experiment died by the end of the experiment. A value of -100 means all cells are dead at the end of the experiment.
NCI-60 Human Tumor Cell Lines Screen was performed using the standard one-dose NCI protocol, which is described in more detail at https://dtp.cancer.gov/discovery_development/nci-60/default.htm.
Compounds with GIPRCNT values below 10 were considered active. Activity score was based on GIPRCNT using the following formula: […]
Score is 0 for GIPRCNT values of 100 or above, 50 for GIPRCNT values of 0, and 100 for GIPRCNT values of -100.
On to `COc1cc(C2CC(=O)Nc3c2cc(Br)c2ccccc32)cc(Br)c1OC` (stereo not given), for which the growth is 39.6%.
As for `COc1cc2c(c(OC)c1OC)-c1ccc(NN(C(=O)c3ccccc3)C(=O)c3ccccc3)c(=O)cc1[C@@H](NC(C)=O)CC2` (tested in a mixture with another compound), the figure is 48.8%; as for `Cc1cc2cn3c4cccnc4[nH]c(=O)c3c2cc1C`, -37.7% (active).
For `COc1ccc2nc(NC(=O)c3cc(-c4ccc(F)cc4)n4nc(-c5ccccc5)cc4n3)sc2c1`, the growth is 90%.
The result for `Cc1nc2c(O)cccc2cc1CO` reads 109%.
The result for `Nc1ccc(C2=Nc3cccc4cccc(c34)S2)cc1` reads 54.5%; that for `COc1ccc2[nH]cc(/C=C3/C(=O)Nc4ccc(F)cc43)c2c1`, 75.6%.
As for `NC(=O)SCC(=O)Nc1ccccc1-c1ccccc1`, the figure is 107%.
Consider `COC(=O)[C@]1(CCSC)N[C@H](c2cn(-c3ccccc3)nc2C)[C@@H]2C(=O)N(c3ccccc3)C(=O)[C@@H]21`, for which the growth is 112%.
As for `CCCCCCCC/C=C/CCCCCCCC1=NC(C)(C)CN1CC(C)O` (stereo not given), the figure is 18.3%; as for `Nc1ncc(-c2cnn(C3CCNCC3)c2)cc1-c1nc2cc(Cl)ccc2o1`, -84.9% (active).
As for `COc1ccc(Cn2cc3c(c2-c2ccccc2)CCc2cncnc2-3)cc1`, the figure is 45.3%; as for `O=C1c2ccccc2C(=O)c2c1cccc2-n1nnc2ccccc21`, 102%; as for `Cc1ccc(C=C2C(Cl)=C(Cl)C(Cl)=C2Cl)cc1`, -69.5% (active).
As for `CCC(O)C(C)(C)C` (stereo not given), the figure is 102%; as for `CC/C=C\C=C/C(=O)N/C=C/CC1Cc2cccc(O)c2C(=O)O1` (stereo not given), 80.3%.
With `COc1ccc2nc3cc(Cl)ccc3c(N3CCN(c4ccnc(Nc5ccc(F)cc5)n4)CC3)c2c1`, the growth was 48.3%.
The result for `NC(=O)c1ncn([C@@H]2O[C@H](CO)[C@@H](O)[C@H]2O)n1` reads 83.7%.
The result for `Cn1cc(-c2csc(-c3cn(C)c4ncccc34)n2)c2cc(F)cnc21` reads 61%; that for `O=C(CCc1nnc(Cn2ccnc2)o1)c1nc2ccccc2[nH]1`, 100%.
For the molecule `CC(C)(C)c1ccc(C(O)CCCN2CCC(C(O)(c3ccccc3)c3ccccc3)CC2)cc1` (stereo not given), the growth is -73.7% (active).
As for `Cc1ccc(C(O)C2=CC(=O)c3ccccc3C2=O)cc1` (stereo not given), the figure is 93.3%.
As for `CCN(CC)c1ccc(C(O)C2=CC(=O)c3ccccc3C2=O)cc1` (stereo not given), the figure is 30.3%; as for `Cc1ccc2c(c1)O/C(=C\c1ccc([N+](=O)[O-])o1)C2=O`, 4.4% (active); as for `CN(C)c1nc(N)nc(Cn2c(-c3nonc3N)nc3ccccc32)n1`, 59.4%.
As for `CCSc1nnc2n(Cc3ccccc3)c(=O)c3c(C)c(C(N)=O)sc3n12`, the figure is 97.9%; as for `Cn1c(N)c(N=O)c(=O)[nH]c1=O`, 112%; as for `CCN(CC)CCOc1ccccc1-n1c(C)ccc1-c1ccccc1`, 90.5%.
With `O=c1[nH]c(=O)n(C2CC(O)C(CO)O2)cc1C(F)(F)F` (stereo not given), the growth is 73.9%.
Regarding `Cc1cc(N2CCOCC2)nc(N2CCOCC2)n1`, the growth was 102%.
As for `COc1ccc(CCN2CCCN3C2=Nc2ccccc2S3(=O)=O)cc1`, the figure is 25.4%; as for `COc1ccc2c(c1)/C(=C\c1c[nH]c3ccc(F)cc13)C(=O)N2`, 66%.
In the case of `O=NC1CC=CCC1c1ccccc1` (stereo not given), the growth was 104%.
The result for `O=C(Nc1nc(-c2ccccc2)cs1)c1cc(O)c(O)c(O)c1` reads 27.3%.
As for `O=C1NCN(CCO)CN1`, the figure is 109%; as for `Clc1nc(Cl)c2ncn(-c3ccccc3)c2n1`, 44.8%.
As for `O=C1OC(c2ccc(-c3ccccc3)cc2)=C/C1=C/c1cccs1`, the growth was 98.1%.
`COc1cc(/C=C/C(=O)c2c(-c3ccc(F)cc3)nc3sc(C)nn23)cc(OC)c1OC`: the growth was 15.9%.
The result for `COC(=O)CC1=C(C)/C(=C/c2[nH]c(-c3ccc[nH]3)cc2OC)N=C1C` reads 3.06% (active).
With `CC(C)c1ccc(C(=O)Nc2sc3c(CN(C)C)c(O)ccc3c2C(N)=O)cc1`, the growth is -48.7% (active).
